# Rows were chosen to be rich in hits. Some 4.1% of all compounds tested hit in one or more screens of this group.
# Mtb UGM inh = M. tuberculosis UGM enzyme inhibitors, primary screen, biochemical, fluorescence polarization, single point; UDP-galactopyranose mutase (Mycobacterium tuberculosis (strain ATCC 25618 / H37Rv)), …; purified UGM, fluorescence polarization probe displacement; inhibition, % at 10 µM; 320,000 tested, 0.06% active; AID 504406, 2011; in the data active = inhibition above about 10%, passing the limit was not always enough
# Target sequence (P9WIQ1 whole entry, looked up): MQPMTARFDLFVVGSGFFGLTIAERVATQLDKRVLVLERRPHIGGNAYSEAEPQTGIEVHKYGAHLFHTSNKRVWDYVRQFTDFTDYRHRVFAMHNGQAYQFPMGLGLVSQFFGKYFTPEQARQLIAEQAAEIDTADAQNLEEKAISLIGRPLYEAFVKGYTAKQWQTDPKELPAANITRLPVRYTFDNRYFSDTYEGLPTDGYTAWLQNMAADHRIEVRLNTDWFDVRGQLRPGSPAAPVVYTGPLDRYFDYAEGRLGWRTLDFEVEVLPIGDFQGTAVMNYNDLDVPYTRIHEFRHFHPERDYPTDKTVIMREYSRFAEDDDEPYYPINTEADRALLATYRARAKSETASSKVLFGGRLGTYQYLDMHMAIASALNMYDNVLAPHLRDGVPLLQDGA
# Rv3671c inh = Rv3671c serine protease inhibitors, primary screen, biochemical, fluorescence polarization, M. tuberculosis H37Rv; P9WHR9; inhibition, % at 5.96 µM; 320,000 tested, 0.048% active; in the data active = inhibition above about 38%;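 also: extracellular domain of Rv3671c used as enzyme; 0% = enzyme with DMSO and 100% = no enzyme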
# RecA splice inh = Mtb RecA intein splicing inhibitors, primary screen, biochemical, fluorescence, HTS; inhibition, % (concentration not given with the values); 290,000 tested, 0.75% active; AID 2221, 2009; cell-free RecA intein splicing; Protein RecA (Mycobacterium tuberculosis (strain ATCC 25618 / H37Rv)), P9WHJ3; in the data active = inhibition above about 30%;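 also: 0% = vehicle wells and 100% = reference inhibitor control wells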
# FBA Mtb inh = Mtb FBA enzyme inhibitors, primary screen, biochemical, fluorescence, strain H37Rv; Fructose-bisphosphate aldolase (Mycobacterium tuberculosis (strain ATCC 25618 / H37Rv)), …; purified M. tuberculosis FBA, fluorescence read-out; inhibition, % at 1 µM; 360,000 tested, 2.3% active; AID 588726, 2011; in the data active = inhibition above about 27%;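 also: 0% = vehicle and 100% = reference inhibitor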
# BH1578 lux ind = inducers of Vibrio cholerae quorum light production without autoinducers, primary screen, BH1578 luxS cqsA deficient, single point | V. cholerae BH1578 lux reporter, luminescence, 6 h | activation, % at 18.7 µM | 350,000 tested, 0.16% active | AID 588436, 2011; in the data active = activation mostly above about 9.7%, no sharp cut-off
# GDH-TPI counter = GDH-TPI coupling enzyme inhibitors, primary screen, artefact control for M. tuberculosis FBA inhibitor project, biochemical, absorbance, full deck. inhibition, % at 4.8 µM. 360,000 tested, 1.2% active. GDH-TPI coupled enzyme counterscreen, NADH absorbance. AID 588335, 2011; in the data active = inhibition above about 30%;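 also: 0% = DMSO wells and 100% = wells lacking the enzyme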
# The depositor's hits bear a star; i = inactive; · = not tested or not shown; + = active, no number.
SMILES,Mtb UGM inh,Rv3671c inh,RecA splice inh,FBA Mtb inh,BH1578 lux ind,GDH-TPI counter
CCn1c(=N)c(S(=O)(=O)c2ccccc2)cc2c(=O)n3ccccc3nc21,1,-6,-99,20,i,-5
CN(C)/C=C/C(=O)c1ccc(N2CCN(c3ncc(C(F)(F)F)cc3Cl)CC2)cc1,1,-2,6,2,-1,40*
CCN(CC)c1ccc(/C=N/NC(=O)c2cccc(S(=O)(=O)Nc3ccccc3OC)c2)cc1,1,3,-12,-1,·,18
Cc1ccc(-n2nc(C)c3c2OC(N)=C(C#N)C3c2ccccc2F)cc1 (centres undefined),0,-14,43*,-3,·,2
O=C(Cc1ccc(S(=O)(=O)N2CCOCC2)s1)N1CCN(S(=O)(=O)c2ccccc2[N+](=O)[O-])CC1,·,·,·,-1,i,-2
CC(C)N1CC=C2C(C#N)=C(N)C(C#N)(C#N)[C@H](c3ccoc3)[C@H]2C1,9,-25,-139,·,·,·
COc1cc(NS(C)(=O)=O)ccc1Nc1c2ccccc2nc2ccccc12,-1,4,·,22,i,13
Cc1c(C(=O)O)cccc1-c1ccc(/C=N/n2cnnc2)o1,1,-1,0,3,0,31*
COc1ccccc1C(=O)C1CCCN(C(=O)C2=CC(=O)CC(C)(C)O2)C1 (centres undefined),-1,-5,2,1,1,0
CCn1c(O)c(N=NC(=O)CNC(=O)c2ccccc2F)c2ccccc21,0,3,2,1,0,26
Cc1cc(=O)n2[nH]c(-c3ccc(C(C)(C)C)cc3)cc2n1,-2,-1,-4,36*,-12,11
O=C(NCC1CCCO1)c1ccc(COc2ccccc2)cc1 (centres undefined),1,-7,1,1,0,-2
COc1cc2nc(N3CCN(C(=O)C4CCCO4)CC3)nc(N)c2cc1OC (centres undefined),-2,3,-2,112*,6,13
C#CCn1c(=NC(=O)c2ccc(S(=O)(=O)N3CCc4ccccc4C3)cc2)sc2cc(S(N)(=O)=O)ccc21,0,-66,2,10,0,48*
O=C(/C=C/c1ccco1)OCn1nnc2ccccc2c1=O,4,5,6,-1,0,-2
Cc1c(Cl)cccc1-c1ccc(/C=N/n2cnnc2)o1,1,-3,5,2,27*,33*
Cc1cn(C(=O)c2ccccc2)c(=S)n1-c1ccc(Cl)cc1,-3,2,0,0,i,34*
CCOc1ccc(Cl)cc1-c1cc(C(=O)NC(C)C)[nH]n1,·,·,·,1,0,6
CCN(CC)S(=O)(=O)c1ccc(Cl)c(NC(=O)COC(=O)c2nc3nc(C)cc(C)n3n2)c1,1,-9,·,3,i,-11
O=C(CCCN1C(=O)/C(=C/c2cccs2)SC1=S)NNC(=O)c1cccnc1,1,-25,-3,3,0,33*
COc1ccc(/C=C\C(=O)c2c(O)ccc3c(C)cc(=O)oc23)cc1,0,-2,1,3,i,49*
Cc1nc2ccc(NC(=S)N3CCCC3)cc2nc1C,1,-6,-1,15,i,8
O=C(Cc1nc2ccccc2[nH]1)c1ccc(Cl)cc1,6,3,·,0,0,7
COCc1cc(=O)n2[nH]cc(-c3ccccc3)c2n1,-2,-1,0,133*,-1,23
COCCNC(=O)/C(C#N)=C/C=C/c1ccccc1[N+](=O)[O-],3,4,12,-1,2,48*
SMILES,Mtb UGM inh,Rv3671c inh,RecA splice inh,FBA Mtb inh,BH1578 lux ind,GDH-TPI counter
CN(C)Cc1c(C(=O)N/N=C/CCc2ccccc2)nnn1-c1nonc1N,2,-4,-5,-2,0,-4
Cc1cc2cc3c(=O)[nH]c(=O)nc-3n(CC(O)C(O)C(O)CO)c2cc1C (centres undefined),·,·,·,149*,·,26
CC(C(=O)N1CCCCCC1)N(c1ccc(Cl)cc1)S(C)(=O)=O (centres undefined),0,3,·,1,-1,5
CC1(C)CC(c2nc(-c3ccc([N+](=O)[O-])cc3)cs2)CCO1 (centres undefined),-4,1,4,-1,0,6
O=C(O)c1ccccc1NN=Cc1ccccc1,·,·,·,5,0,36*
O=C(CN1CSCC1=O)N1CCN(S(=O)(=O)c2cccc(F)c2)CC1,0,1,·,0,0,8
CN(C)/C=C/C(=O)c1cccc(C(F)(F)F)c1,·,-6,-1,3,i,50*
Cc1cc(=O)oc2c3c(cc(OCC(=O)NCc4ccco4)c12)OC(C)(C)CC3,-3,0,1,+,0,13
CCCn1c(CNc2ccc(Br)cc2)nc2ccccc21,1,-3,15,2,0,11
Cc1nc2nc(N)nc(OCc3ccccc3)c2nc1C,-2,0,-38,161*,0,7
O=[N+]([O-])c1ccc(Cl)cc1Sc1nc2ccccc2o1,2,-6,4,-4,i,4
COc1ccc(C(=O)c2c(-c3ccc(OC)cc3)oc3ccc(-c4cc(OC)c(OC)c(OC)c4)cc23)cc1,3,1,-5,9,i,37*
CCOc1cccc(C(=O)Nc2nnc(-c3ccco3)s2)c1,-4,-13,·,12,i,37*
CCc1cccc(NS(=O)(=O)c2ccc3c(c2)N(C)CCO3)c1,0,-3,-1,1,i,-5
O=C(CCNC(=O)c1ccc([N+](=O)[O-])cc1)Nc1cccc(S(=O)(=O)N2CCCCCC2)c1,0,-8,·,4,0,15
COCCn1c(=NC(=O)c2ccc3c(c2)OCO3)c(C#N)cc2c(=O)n3cccc(C)c3nc21,·,·,-2,·,·,·
CCN(CC(=O)Nc1ccc(NC(C)=O)cc1)C(=O)CN1C(=O)NC2(CCCC2)C1=O,0,-2,-3,-3,0,11
O=C(NN1C(=O)/C(=C/c2cccs2)SC1=S)c1ccncc1,0,4,2,-7,0,34*
NC(=O)N\N=C/C=C/C=C/c1ccc(F)cc1,-2,3,3,-5,0,53*
Cc1ccc(NC(=O)C(=O)NCc2ccc(/C=N/NC(=O)c3c(C)nc4ccccn34)o2)cc1,-4,-3,3,-2,i,42*
COc1ccc2oc(-c3ccco3)cc(=O)c2c1,-1,9,-2,116*,i,54*
